Source: PubChem
Hits are enriched below; roughly 2.4% of the tested compounds scored in any of these assays.
Pf gametocyte – inhibitors of late stage P. falciparum gametocyte viability. P. falciparum stage V gametocytes, ATP luminescence, 24 h. inhibition, % at 10.9 µM. 0.065% of 150,000 active;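 active means inhibition above the mean plus 3 SD of compounds within the control limits, set per campaign, cut at about 38% in these data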;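 further: 0% = DMSO wells and 100% = medium only without gametocytes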
MEKK2 WT-MEK5 – raises or lowers MEK5 binding to wildtype human MEKK2 PB1 domain; Q9Y2U5; bead flow cytometry, Alexa488-MEK5 binding to MEKK2 WT; actives lie on both sides; binding response (% of control), % at 10 µM; 1.1% of 290,000 active; AID 1531; in the data active means binding response below about 67% or above about 130%; inconclusive means no clear call, values can overlap the other calls; inactive means in between
MEKK2mut PB1 HTS – signal of MEK5 binding to mutant human MEKK2 PB1 domain; bead flow cytometry, Alexa488-MEK5 binding to MEKK2 mutant; percent response, % at 10 µM; 0.35% of 290,000 active; in the data active means percent response above about 24%, passing the limit was not always enough
MEKK3 PB1 HTS – MEKK3-MEK5 PB1 interaction, increase or decrease; bead-based flow cytometry, Alexa488-MEK5 binding to MEKK3; actives lie on both sides; 0 = blocked by unlabeled MEK5, 100 = vehicle; binding response (% of control), % at 10 µM; 1.4% of 290,000 active; AID 1529;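 active means binding response more than 3 SD above or below the average of its plate-row segment, actives on both sides; inconclusive means wells at one plate position flagged as instrument error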;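 further: Alexa488 bead fluorescence after subtracting the streptavidin-only scavenger bead signal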
Target sequence (Q99759 whole entry, looked up): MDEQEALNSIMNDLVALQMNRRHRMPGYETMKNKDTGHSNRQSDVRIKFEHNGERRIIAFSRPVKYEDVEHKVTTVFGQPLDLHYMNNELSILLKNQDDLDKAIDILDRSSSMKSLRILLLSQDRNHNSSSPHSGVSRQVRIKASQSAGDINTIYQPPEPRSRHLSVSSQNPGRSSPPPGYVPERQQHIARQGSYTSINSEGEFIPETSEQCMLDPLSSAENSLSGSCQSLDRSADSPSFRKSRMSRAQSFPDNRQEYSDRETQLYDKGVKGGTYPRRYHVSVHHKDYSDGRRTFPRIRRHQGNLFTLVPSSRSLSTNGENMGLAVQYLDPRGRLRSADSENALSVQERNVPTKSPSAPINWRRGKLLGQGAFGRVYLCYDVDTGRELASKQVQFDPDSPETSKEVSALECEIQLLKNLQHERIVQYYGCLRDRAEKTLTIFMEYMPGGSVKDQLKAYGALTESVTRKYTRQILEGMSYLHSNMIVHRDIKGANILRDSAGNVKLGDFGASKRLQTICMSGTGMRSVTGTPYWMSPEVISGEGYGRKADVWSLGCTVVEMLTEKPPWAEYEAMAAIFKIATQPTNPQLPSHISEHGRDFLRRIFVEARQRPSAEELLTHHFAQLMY
Arbovirus inh – blocks arbovirus infection | arbovirus infection cell-based antiviral screen | inhibition, % at 10 µM | 0.37% of 200,000 active; in the data active means inhibition above about 30%
MEKK2wt confirm – raises or lowers MEK5 binding to wildtype human MEKK2, retest | shares compounds with MEKK3 PB1 HTS | bead flow cytometry, Alexa488-MEK5 binding to MEKK2 WT; actives lie on both sides | binding response (% of control), % at 10 µM | 2.4% of 5,900 active | AID 1892; in the data active means binding response below about 16% or above about 210%; inactive means in between
MEKK2mut-MEK5 – signal of MEK5 binding to mutant human MEKK2, retest; percent response, % at 10 µM; 2% of 5,900 active; shares compounds with MEKK3 PB1 HTS; bead flow cytometry, Alexa488-MEK5 binding to MEKK2 mutant; in the data active means percent response mostly above about 71%, no sharp cut-off; inactive means mostly below about 38%;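 further: higher means compound restores mutant binding toward wildtype level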
MEKK3 confirm – MEKK3-MEK5 PB1 inhibition, single concentration confirmation. AID 1894. shares compounds with MEKK3 PB1 HTS. binding response (% of control), % at 10 µM. bead flow cytometry, Alexa488-MEK5 binding to MEKK3; active compounds read low. 1.8% of 5,900 active;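 active means binding response below 72% of control, or above a set upper limit, though filed actives all read lower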;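 further: 100% = DMSO only wells and 0% = binding blocked by excess unlabeled MEK5; lower values mean stronger disruption of MEK5 binding to MEKK3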
Starred values were filed as active, the others as inactive; [ ] = dose if it differs, or a comment.

For CN1CCN(C2=Cc3ccccc3Sc3cc(F)c(F)cc32)CC1 the results were MEKK2 WT-MEK5 123, MEKK2mut PB1 HTS 10, MEKK3 PB1 HTS 107 and Arbovirus inh -35.
CC1CCCCC1NC(=O)CO/N=C/c1ccccc1OC(F)F (centres undefined) was read as Pf gametocyte -4, MEKK2 WT-MEK5 94, MEKK2mut PB1 HTS -2, MEKK3 PB1 HTS 71*[inhibitor], Arbovirus inh -7, MEKK2wt confirm 104, MEKK2mut-MEK5 3 and MEKK3 confirm 106.
CCN1CCN(c2cc(C)c3cc(NC(=S)NCCN(C)C)ccc3n2)CC1 was read as MEKK2 WT-MEK5 125, MEKK2mut PB1 HTS 13 and MEKK3 PB1 HTS 106.
For OC(CN1CCCCC1)Cn1c2ccc(Cl)cc2c2cc(Cl)ccc21 (centres undefined) the results were MEKK2 WT-MEK5 203*, MEKK2mut PB1 HTS 48*, MEKK3 PB1 HTS 106, MEKK2wt confirm 202, MEKK2mut-MEK5 63 and MEKK3 confirm 112.
Screening O=C(/C=C/c1ccccc1Cl)N(Cc1ccc(Cl)cc1)C1CCS(=O)(=O)C1 (centres undefined) returned Pf gametocyte -8, MEKK2 WT-MEK5 103, MEKK2mut PB1 HTS -1, MEKK3 PB1 HTS 104 and Arbovirus inh -21.
`COc1cccc(CN2CCN(Cc3cccc4nonc34)CC2CCO)c1` (centres undefined) gave Pf gametocyte 15, MEKK2 WT-MEK5 101, MEKK2mut PB1 HTS -3, MEKK3 PB1 HTS 101 and Arbovirus inh 1.
COc1ccc(/C(C)=N/Nc2nc3ccccc3n3cnnc23)cc1OC was read as Pf gametocyte -9, MEKK2 WT-MEK5 94, MEKK2mut PB1 HTS -3 and MEKK3 PB1 HTS 99.
Cc1ccc(Nc2c(N)c(=O)oc3ccccc23)cc1 was read as MEKK2 WT-MEK5 0.0*[inhibitor], MEKK2mut PB1 HTS 4, MEKK3 PB1 HTS 0.0*[inhibitor], Arbovirus inh -10, MEKK2wt confirm 101, MEKK2mut-MEK5 2 and MEKK3 confirm 98.
Screening CC1(C)CCCC(C)(C)N1CC(O)COCCOc1ccc(Br)cc1 (centres undefined) returned Pf gametocyte 6, MEKK2 WT-MEK5 103, MEKK2mut PB1 HTS 0, MEKK3 PB1 HTS 90 and Arbovirus inh -10.
`O=C(O)/C=C/c1ccc2ccccc2n1` gave MEKK2 WT-MEK5 97, MEKK2mut PB1 HTS -2, MEKK3 PB1 HTS 100 and Arbovirus inh 14.
Screening CCCOc1ccc(C2C(C(=O)c3ccc(C)o3)=C(O)C(=O)N2CCN2CCOCC2)cc1OC (centres undefined) returned Pf gametocyte 5, MEKK2 WT-MEK5 0.0*[inhibitor], MEKK2mut PB1 HTS -16, MEKK3 PB1 HTS 0.0*[inhibitor], Arbovirus inh -1, MEKK2wt confirm 100, MEKK2mut-MEK5 -3 and MEKK3 confirm 103.
